Publication PMC5540273 (PLoS ONE, 2017)

Experiments:
Conditions in all cases: concentration: 1 μM, replicates: in singlicate; n = 1
[1] = test system: MYLK4
[2] = test system: MYLK
[3] = test system: MYO3A
[4] = test system: MYO3B
[5] = test system: T1, NDR1
T1 construct: gene STK38

[6] = test system: NDR2
[7] = test system: NEK10
[8] = test system: NEK11
[9] = test system: NEK1
[10] = test system: NEK2
[11] = test system: NEK3
[12] = test system: NEK4
[13] = test system: NEK5
[14] = test system: NEK6
[15] = test system: NEK7
[16] = test system: NEK9
[17] = test system: T2, NIK
T2 construct: gene MAP3K14

[18] = test system: T3, NIM1
T3 construct: gene MGC42105

[19] = test system: NLK
[20] = test system: T4, OSR1
T4 construct: gene OXSR1
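Note: KINOMEscan kinase panel screen.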

Compound | %Inh [1] [%] | %Inh [2] [%] | %Inh [3] [%] | %Inh [4] [%] | %Inh [5] [%] | %Inh [6] [%] | %Inh [7] [%] | %Inh [8] [%] | %Inh [9] [%] | %Inh [10] [%] | %Inh [11] [%] | %Inh [12] [%] | %Inh [13] [%] | %Inh [14] [%] | %Inh [15] [%] | %Inh [16] [%] | %Inh [17] [%] | %Inh [18] [%] | %Inh [19] [%] | %Inh [20] [%]
Cl.c1ccc(Cn2ncc3cc(Nc4ncnc5ccccc45)ccc32)cc1 [GW273749] | 37 | 8 | 14 | 0 | 12 | 0 | 0 | 0 | 0 | 5 | 2 | 0 | 18 | 0 | 1 | 15 | 0 | 3 | 0 | 10
Fc1cccc(COc2ccc(Nc3ncnc4cc[nH]c34)cc2Cl)c1 | 8 | 10 | 4 | 29 | 24 | 8 | 0 | 0 | 0 | 12 | 12 | 3 | 16 | 11 | 9 | 10 | 9 | 48 | 0 | 21
COc1cc2c(Nc3cccc(NC(=O)c4ccccc4)c3)ncnc2cc1OCCCN1CCOCC1 [GSK223810] | 2 | 2 | 0 | 0 | 0 | 0 | 0 | 0 | 1 | 2 | 0 | 0 | 0 | 0 | 0 | 21 | 0 | 0 | 33 | 16
Cl.O=S(=O)(c1cccc(F)c1)c1ccc(Nc2ncnc3cc(Br)sc23)cc1Cl [GSK306886] | 9 | 3 | 22 | 0 | 8 | 1 | 0 | 1 | 32 | 5 | 0 | 0 | 59 | 0 | 0 | 23 | 4 | 0 | 44 | 0
O=C(c1ccc(-c2cc(-c3c[nH]nc3-c3ccccn3)ccn2)cc1)N1CCCC1 [GW792479] | 4 | 31 | 9 | 16 | 21 | 3 | 18 | 0 | 0 | 3 | 35 | 0 | 0 | 28 | 0 | 0 | 0 | 4 | 0 | 0
COc1ccc(NC(=O)Nc2ccc(C)c(-c3ccc(C(=O)Nc4ccncc4)cc3)c2)cc1 [GSK1398475] | 0 | 0 | 1 | 0 | 17 | 0 | 0 | 0 | 0 | 0 | 10 | 0 | 8 | 0 | 0 | 0 | 0 | 0 | 43 | 0
CN1c2ccc(-c3ccc(C(=O)NCCO)cc3)cc2-c2[nH]ncc2S1(=O)=O | 0 | 87 | 6 | 0 | 26 | 0 | 0 | 0 | 8 | 6 | 45 | 0 | 0 | 0 | 0 | 8 | 37 | 0 | 0 | 0
Clc1cc(Nc2ncnc3cc[nH]c23)ccc1OCc1ccccn1 | 9 | 17 | 24 | 20 | 14 | 0 | 0 | 0 | 5 | 0 | 22 | 6 | 0 | 16 | 0 | 7 | 0 | 35 | 0 | 2
Fc1ccc(-c2ncn(CCCNCc3ccccc3)c2-c2ccncc2)cc1 | 0 | 13 | 7 | 22 | 0 | 19 | 34 | 19 | 0 | 0 | 31 | 7 | 6 | 12 | 0 | 0 | 12 | 15 | 13 | 19
CCc1nc(-c2cccc(N(C)S(=O)(=O)c3ccccc3)c2)c(-c2ccnc(Nc3ccc(N4CCN(C(C)=O)CC4)nc3)n2)s1 [GSK1645895] | 7 | 15 | 23 | 0 | 15 | 0 | 0 | 0 | 14 | 9 | 9 | 19 | 0 | 0 | 0 | 14 | 0 | 0 | 8 | 3
FC(F)(F)c1cc(Nc2nccc(-c3c(-c4ccc(Cl)cc4)nn4ncccc34)n2)ccc1Cl [GW829351] | 1 | 0 | 0 | 0 | 16 | 0 | 0 | 0 | 0 | 0 | 2 | 0 | 0 | 0 | 0 | 0 | 4 | 0 | 29 | 0
CS(=O)(=O)CCNCc1nc(-c2ccc3ncnc(Nc4ccc(OCc5cccc(F)c5)c(Cl)c4)c3c2)cs1.Cl [GW583340] | 4 | 1 | 34 | 0 | 0 | 15 | 0 | 0 | 0 | 16 | 3 | 0 | 6 | 0 | 0 | 11 | 0 | 6 | 0 | 0
Nc1nc(-c2ccc3c(N)n[nH]c3c2)cc(N2CCC[C@@H](C(=O)Nc3ccccc3)C2)n1.O=C(O)C(F)(F)F.O=C(O)C(F)(F)F [GSK2288359] | 9 | 27 | 19 | 0 | 1 | 5 | 0 | 0 | 0 | 0 | 2 | 0 | 13 | 0 | 0 | 15 | 0 | 8 | 0 | 3
Nc1nc(-c2cccnc2)c(-c2ccnc3ccccc23)s1 [GW684083] | 83 | 15 | 0 | 0 | 0 | 11 | 77 | 27 | 0 | 13 | 2 | 20 | 0 | 0 | 0 | 4 | 29 | 66 | 9 | 11
O=C(CCO)NCCn1ccc2ncnc(Nc3ccc(Oc4cccc(C(F)(F)F)c4)c(Cl)c3)c21 | 6 | 0 | 0 | 3 | 20 | 0 | 0 | 0 | 0 | 0 | 18 | 0 | 0 | 0 | 0 | 0 | 6 | 0 | 0 | 0
Nc1n[nH]c2nnc(-c3ccccc3)cc12 [SB-517389] | 24 | 19 | 0 | 0 | 14 | 0 | 17 | 0 | 0 | 5 | 29 | 21 | 27 | 0 | 0 | 7 | 0 | 15 | 36 | 0
c1ccc(-c2ccc3c(-c4ccnc(Nc5ccc6c(c5)OCCO6)n4)cnn3n2)cc1 [GW818941] | 0 | 11 | 15 | 0 | 11 | 0 | 19 | 0 | 0 | 0 | 0 | 4 | 14 | 15 | 43 | 27 | 10 | 7 | 17 | 0
Clc1ccc(-c2cc(-c3c[nH]nc3-c3ccccn3)ccn2)cc1 [GW681251] | 0 | 0 | 0 | 0 | 0 | 0 | 12 | 0 | 0 | 0 | 3 | 8 | 36 | 0 | 0 | 2 | 30 | 16 | 11 | 2
CS(=O)(=O)CCNCc1ccc(-c2ccc3ncnc(Nc4ccc(OCc5ccccc5)c(Cl)c4)c3c2)o1.Cl [GW574783] | 2 | 7 | 0 | 0 | 0 | 0 | 23 | 26 | 0 | 0 | 0 | 5 | 0 | 0 | 0 | 0 | 100 | 0 | 12 | 0
CNc1nccc(-c2c(-c3ccc(F)cc3)ncn2C2CCN(C)CC2)n1 [SB-222903] | 0 | 0 | 0 | 19 | 33 | 17 | 0 | 0 | 0 | 0 | 17 | 0 | 0 | 0 | 0 | 0 | 31 | 0 | 83 | 0
